# Screens as filed in PubChem BioAssay.
# Shown are actives, neighbours in structure and some others; about 5.9% of the full set was active somewhere.
# VP16 counter = VP16 counterscreen qHTS for inhibitors of ROR gamma transcriptional activity; Drosophila S2 Gal4-VP16 UAS-luciferase, luminescence, 20 h; Potency, µM (top dose mostly 53.6 µM), for inactives: top-dose activity, negative = inhibition, most hits filed as inhibitors; actives 3.5% (n = 310,000); AID 2546, 2010;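 also: Gal4-VP16 expression switched on by copper sulfate through the metallothionein promoter; potency is read from the fitted curve at half-maximal effect; nearly all actives have a fitted effect of over 50% in size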
# RORgamma inh = qHTS for inhibitors of ROR gamma transcriptional activity | Nuclear receptor ROR-gamma (Mus musculus), P51450 | Drosophila S2 Gal4-RORgamma UAS-luciferase reporter, 20 h | Potency, µM (doses to about 53.6 µM), for the others: at the highest dose activity change, negative = inhibition, actives largely listed as inhibitors | actives 5.4% (n = 310,000); also: potency is read from the fitted curve at half-maximal effect; nearly all actives have a fitted effect of over 60% in size
# Target sequence (P51450 whole entry, looked up, the tested form may be a part): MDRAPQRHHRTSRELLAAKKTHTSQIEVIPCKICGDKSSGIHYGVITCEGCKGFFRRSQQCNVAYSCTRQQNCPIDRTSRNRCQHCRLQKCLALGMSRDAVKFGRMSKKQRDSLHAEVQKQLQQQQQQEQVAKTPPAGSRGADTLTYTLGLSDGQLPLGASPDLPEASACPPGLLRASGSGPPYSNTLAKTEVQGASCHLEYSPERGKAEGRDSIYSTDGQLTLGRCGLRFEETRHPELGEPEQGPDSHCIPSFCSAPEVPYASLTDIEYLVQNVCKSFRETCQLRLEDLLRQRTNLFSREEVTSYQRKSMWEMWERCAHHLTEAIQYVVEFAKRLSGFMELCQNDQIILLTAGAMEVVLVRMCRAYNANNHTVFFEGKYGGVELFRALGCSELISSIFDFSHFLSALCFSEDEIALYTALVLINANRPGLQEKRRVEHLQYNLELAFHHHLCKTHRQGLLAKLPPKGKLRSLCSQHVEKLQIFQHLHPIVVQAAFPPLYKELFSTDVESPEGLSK
#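 Drosophila S2 cells stably expressing Gal4-DBD/mouse RORγ fusion under metallothionein promoter plus UAS-luciferase; compound 1 h, then 700 uM CuSO4 induction for 20 h at ambient temperature; inhibition read as reduced luminescence.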
# TrxR1 substrate = qHTS Assay for Substrates of Mammalian Selenoprotein Thioredoxin Reductase 1 (TrxR1): qHTS; Thioredoxin reductase 1, cytoplasmic (Rattus norvegicus), O89049; purified TrxR1 substrate turnover, NADPH consumption readout; Potency, µM (doses to about 114 µM), without a hit: top-dose activity change, negative = substrate turnover; actives 0.01% (n = 390,000); AID 588456, 2011; also: potency is read from the fitted curve at half-maximal effect; nearly all actives have a fitted effect of over 50% in size
#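 Rat TrxR1, dispensed at 90 nM, was prereduced with 400 uM NADPH (final) for 5 min at ~22 deg C, then incubated with compound 15 min before 400 uM selenite. A first-read NADPH fluorescence drop versus no-compound background flagged substrates.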
# Coupling enz = qHTS Assay for Inhibitors of Fructose-1,6-bisphosphate Aldolase from Giardia Lamblia: Coupling assay counterscreen. activity change, negative = inhibition, % at 58.2 µM, hits read low. coupling enzyme system counterscreen, AmpLite Red fluorescence. actives 0.67% (n = 290,000); in the data active = activity change below about -30%
#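 Counterscreen lacking aldolase: glyceraldehyde-3-phosphate coupling-enzyme reagent preincubated 10 min at RT with compound (at 57.5 uM final), then substrate/coupling system with AmpLite Red added; fluorescence read at 525/598 nm after 20 min RT.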
# GALK inhibitor = qHTS Assay for Inhibitors of Human Galactokinase (GALK); Purified GALK, Kinase-Glo residual ATP luminescence; actives 0.007% (n = 270,000); P51570; Potency, µM (highest dose often 57.5 µM), inactives show at the top dose activity change, negative = inhibition, actives largely listed as inhibitors; also: potency is read from the fitted curve at half-maximal effect
#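 Kinase-Glo Plus luminescence measured ATP left after a 1 h room-temperature reaction. The reaction used 5 nM GALK, 100 uM galactose and 35 uM ATP at pH 8.0 (20 mM HEPES, 5 mM MgCl2, 60 mM NaCl, 1 mM DTT, 0.01% BSA).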
# TrxR1 inh = qHTS Assay for Inhibitors of Mammalian Selenoprotein Thioredoxin Reductase 1 (TrxR1): qHTS; Thioredoxin reductase 1, cytoplasmic (Rattus norvegicus), O89049; recombinant rTrxR1, NADPH fluorescence consumption, selenite substrate; Potency, µM (doses to about 114 µM), for the others: at the top dose activity change, negative = inhibition, most hits filed as inhibitors; actives 1% (n = 390,000); also: potency is read from the fitted curve at half-maximal effect; nearly all actives have a fitted effect of over 65% in size
#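 Rat TrxR1 (90 nM in the dispensed reagent) was pre-reduced with 400 uM NADPH for 5 min at room temperature, then incubated with compound for 15 min. After 400 uM selenite was added, NADPH fluorescence (Ex 340/Em 450 nm) was followed for 8 min.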
# An asterisk follows results filed as active; ? = inconclusive; . = no result shown; [ ] = another dose, or the depositor's remark. Unless noted, calls follow the shape of the dose curve; as a rule, active = well fitted curve in the direction sought with a large enough effect; inconclusive = small, poorly fitted or top-dose-only effect, or another doubt; inactive = no such curve, though single readings can be large; an effect the other way counts as inactive or inconclusive. % is scaled to controls: 0 for no effect and ±100 for the full control effect.
SMILES,VP16 counter,RORgamma inh,TrxR1 substrate,Coupling enz,GALK inhibitor,TrxR1 inh
COc1cc(CN2CCN(S(=O)(=O)c3ccc(NC(C)=O)cc3)CC2)cc(OC)c1O,1%,0%,1%,-6,4%,13µM*
Oc1ccc(CN2CCC(Cc3ccccc3)CC2)c2cccnc12,4.5µM*,2.2µM*,-1%[57.1 µM],-6,-1%,-4%[57.1 µM]
CN(C)S(=O)(=O)c1cccc(NC(=O)COC(=O)/C=C/c2ccc([N+](=O)[O-])cc2)c1,-1%,13%,6%[57.1 µM],1,7%,11%[57.1 µM]
S=C(NCCc1ccccc1)NC1CC1,?,4.5µM*,-11%,4,1%,-25%
CCOc1ccc(-c2nnc(-c3ccc(OC)cc3)o2)cc1,?,-14%,7%[57.1 µM],0,3%,13%[57.1 µM]
Cc1cnc(C(=O)Nc2nc(-c3ccccc3)cs2)cn1,4.5µM*,4.5µM*,-5%,4,1%,-9%
COc1ccccc1N1CCN(Cc2cc(COC(C)C)c3cccnc3c2O)CC1,.,.,7%,.,.,5%
COc1cccc(CNC(=O)C2CCCN(S(=O)(=O)c3ccc4c(ccn4C)c3)C2)c1 (configuration not stated),.,.,7%[57.1 µM],.,.,27%[57.1 µM]
C=CCn1c(-c2ccccc2OC)n[nH]c1=S,?,11µM*,-4%,4,.,?
COc1ccc(C(=O)CSc2nnc(-c3cnccn3)n2Cc2ccco2)cc1,3%,35%,15%,-1,1%,?
COc1ccc(CCNC(=O)COC(=O)c2cc3ccccc3oc2=O)cc1OC,.,.,-1%,.,.,6%
C=CCn1c(-c2ccc3ncccc3c2)n[nH]c1=S,?,?,0%,2,1%,-29%
CC1(C)NC(=O)N(CCCCOc2ccccc2[N+](=O)[O-])C1=O,4%,5%,.,-2,5%,.
CC(NC(=O)NC(N)=O)(C(F)(F)F)C(F)(F)F,-7%,1%,1%,1,3%,-9%
O=C(Cn1cnc2ccccc21)N/N=C/c1cccs1,1%,-42%,13%[57.1 µM],1,-2%,6%[57.1 µM]
Cc1cccc(-c2nc3c4ccccc4n(CC(=O)Nc4cccc(F)c4)c(=O)n3n2)c1,.,.,4%[57.1 µM],.,.,25%[57.1 µM]
CCOC(=O)Cc1csc(SCn2nnc3ccccc3c2=O)n1,-7%,-13%,-24%[57.1 µM],-2,2%,4%[57.1 µM]
O=C(NC(=S)N1CCN(c2ccc([N+](=O)[O-])cc2)CC1)c1ccccc1Cl,1.4µM*,0.45µM*,-3%,2,-2%,4%
CCN(CC)S(=O)(=O)c1ccc(C(=O)OCC(=O)Nc2ccc(-c3nc4ccc(C)cc4s3)cc2)cc1,?,0.4µM*,41%,-2,1%,5%
Oc1c(N=NC(=S)Nc2ccccc2F)c2ccccc2n1Cc1cccc(Cl)c1,3.5µM*,?,-9%,-3,-1%,-14%
Nc1ccccc1Sc1nc2ccccc2[nH]1,13µM*,3.5µM*,-11%,-1,10%,52%[57.1 µM]
CCN(CC)CCCn1c(=S)[nH]c2ncccc2c1=O,-3%,-7%,26%,0,3%,2%
O=C(O)c1ccc(OCc2ccc(C(=O)O)o2)cc1,1%,-5%,-5%,0,0%,-6%
COc1ccc(O)c(/C=N\NC(=O)CCn2nnc3ccccc32)c1,2.8µM*,8.9µM*,11%,-1,-2%,7%
NS(=O)(=O)c1ccc2c(c1)C1C=CCC1C(C1CC=CCC1)N2 (configuration not stated),-8%,-17%,1%,-17,-7%,40µM*
SMILES,VP16 counter,RORgamma inh,TrxR1 substrate,Coupling enz,GALK inhibitor,TrxR1 inh
CC(=O)Oc1oc(-c2ccccc2)nc1/C=N/c1ccccn1,-5%,-2%,-3%,-1,-4%,7.1µM*
CC(=O)n1cc(/C=N/NC(=O)c2ccccc2Cl)c2ccccc21,1%,-14%,-8%,-8,3%,-14%
CCCCn1c(=O)n(Cc2cccc(F)c2)c(=O)c2c1ncn2Cc1ccco1,?,3.2µM*,-3%[57.1 µM],0,-2%,-16%[57.1 µM]
O=C(Nc1nnc(-c2cccs2)o1)c1ccco1,6.3µM*,2.5µM*,-11%,-1,3%,-8%
Cc1c(CCOC(=O)c2ccc(Cl)cc2Cl)sc[n+]1CC(=O)c1ccccc1,.,.,-7%,.,.,-24%
Cc1c(C#N)c(=O)c(-[n+]2ccccc2)c([S-])n1-c1ccc(Cl)cc1,-4%,9%,3%,-1,-2%,50µM*
CCOc1ccc(C2C(C#N)=C(N)SC(N)=C2C#N)cc1OC,0%,?,.,-39*,-3%,.
CC(=O)Nc1ccc(S(=O)(=O)N2CCN(C(=O)C3COc4ccccc4O3)CC2)cc1 (configuration not stated),-16%,6%,-5%,.,-3%,1%[57.1 µM]
COc1ccccc1-c1cc(C(F)(F)F)nc(S(=O)(=O)CCCC(=O)Nc2ccccc2F)n1,.,.,103%,.,.,88%
CCOC(=O)c1cnc(-n2nc(C)cc2C)nc1Oc1ccccc1F,?,5µM*,-19%[57.1 µM],-17,.,15%[57.1 µM]
O=c1[nH]c2ccccc2c(O)c1O,-1%,8%,49%,-73*,1%,13%
O=C1CCc2cc(S(=O)(=O)NC(Cc3ccccc3)C(=O)NCC3CCCO3)ccc2N1 (configuration not stated),-13%,7.9µM*,-10%,0,1%,-8%
Cc1ccc(-c2[nH]nc3c2C(c2cccnc2)C(C#N)=C(N)O3)cc1 (configuration not stated),-3%,13%,5%,-42*,3%,1%
CCCCn1nnc(N(C(=O)c2cccs2)C(=O)c2cccs2)n1,20%,38%,0%,0,-1%,?
CNc1cc(C(F)(F)F)nc(-c2ccccn2)n1,13µM*,0.71µM*,10%[57.1 µM],1,0%,-8%
Cc1ccc(NC(=O)Cn2c(=O)n(-c3ccccc3)c(=O)c3ccc(C(=O)NCc4ccc5c(c4)OCO5)cc32)cc1,.,.,15%,.,.,4%
COc1ccc(CCNC(=O)Nc2cc(F)c(F)cc2Cl)cc1OC,.,.,-4%,-4,-4%,16%
